Test results as given in PubChem BioAssay AID1159580 (chemical genetic matrix, 2015).
Among all 5,500 compounds or so, about 2,000 (36%) were called active. Roughly 18% stayed inconclusive and do not appear here. Cut-off read from the data, not from the text of the source: active = normalized growth mostly below about 0.91 (no sharp cut-off); inconclusive = no clear call, values can overlap the other calls; inactive = mostly above about 0.92. Some of the results follow.

Test: chemical genetic growth profiling, strain panel (AID 1159580);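 note: tested at 20 µM; growth read once vehicle control cultures reached saturation at 30 °C; 1 = growth at the plate median or of vehicle wells; lower values mean less growth of the strain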
Conditions: S. cerevisiae deletion strains, growth OD

Measured: normalized growth

CC(C)(C)NCC(O)c1cc(Cl)c(N)c(Cl)c1 (centres undefined)
inactive: locus YAL013W, strain DEP1, active compounds read low 1.01 | locus YAL021C, strain ccr4, active compounds read low 0.985 | locus YAL026C, strain drs2, active compounds read low 1 | locus YAL030W, strain snc1, active compounds read low 1 | locus YBL061C, strain skt5, active compounds read low 1 | locus YBR009C, strain hhf1, active compounds read low 1 | locus YBR021W, strain FUR4, active compounds read low 1 | locus YBR023C, strain chs3, active compounds read low 1 | locus YBR171W, strain sec66, active compounds read low 1 | locus YBR229C, strain ROT2, active compounds read low 1.01 | locus YBR231C, strain swc5, active compounds read low 0.992 | locus YBR279W, strain paf1, active compounds read low 1.01 | locus YCL011C, strain gbp2, active compounds read low 1.01 | locus YCL016C, strain dcc1, active compounds read low 0.998 | locus YCL029C, strain bik1, active compounds read low 0.993 | locus YCL061C, strain MRC1, active compounds read low 1.01 | locus YCL069W, strain vba3, active compounds read low 0.992 | locus YCR088W, strain abp1, active compounds read low 0.998 | locus YDL005C, strain med2, active compounds read low 0.996 | locus YDL035C, strain GPR1, active compounds read low 1.01 | locus YDL040C, strain nat1, active compounds read low 0.988 | locus YDL074C, strain BRE1, active compounds read low 1 | locus YDL101C, strain DUN1, active compounds read low 1.01 | locus YDL134C, strain PPH21, active compounds read low 1.02 | locus YDL185W, strain tfp1, active compounds read low 1 | locus YDL192W, strain arf1, active compounds read low 1 | locus YDR001C, strain nth1, active compounds read low 0.995 | locus YDR069C, strain doa4, active compounds read low 0.989 | locus YDR101C, strain arx1, active compounds read low 0.983 | locus YDR137W, strain rgp1, active compounds read low 1 | locus YDR150W, strain NUM1, active compounds read low 1.02 | locus YDR159W, strain sac3, active compounds read low 0.978 | locus YDR162C, strain NBP2, active compounds read low 1 | locus YDR195W, strain ref2 0.961 | locus YDR297W, strain sur2, active compounds read low 1 | locus YDR318W, strain mcm21, active compounds read low 0.994 | locus YDR334W, strain swr1, active compounds read low 1 | locus YDR335W, strain msn5, active compounds read low 0.994 | locus YDR388W, active compounds read low 0.992 | locus YDR392W, strain spt3, active compounds read low 0.876 | locus YDR502C, strain sam2, active compounds read low 1.01 | locus YEL003W, strain gim4, active compounds read low 1 | locus YEL037C, strain rad23, active compounds read low 0.998 | locus YEL061C, strain CIN8 (second series), active compounds read low 1 | locus YEL061C, strain CIN8, active compounds read low 1.01 | locus YER015W, strain faa2, active compounds read low 0.999 | locus YER016W, strain bim1, active compounds read low 1 | locus YER110C, active compounds read low 0.998 | locus YER111C, strain swi4, active compounds read low 1.01 | locus YER155C, strain BEM2 (second series), active compounds read low 1.01 | locus YER155C, strain BEM2, active compounds read low 1.02 | locus YER167W, strain BCK2, active compounds read low 1.01 | locus YFR010W, strain ubp6, active compounds read low 0.994 | locus YGL078C, strain dbp3, active compounds read low 1.01 | locus YGL086W, strain mad1, active compounds read low 0.997 | locus YGL167C, strain pmr1, active compounds read low 1 | locus YGL173C, strain kem1, active compounds read low 0.996 | locus YGL227W, strain vid30, active compounds read low 1 | locus YGL240W, strain doc1, active compounds read low 0.98 | locus YGL248W, strain PDE1, active compounds read low 1 | locus YGL253W, strain hxk2, active compounds read low 0.984 | locus YGR078C, strain PAC10, active compounds read low 1.01 | locus YGR135W, strain pre9, active compounds read low 1.01 | locus YGR229C, strain SMI1, active compounds read low 1.01 | locus YGR252W, strain gcn5, active compounds read low 1.04 | locus YHR013C, strain ard1, active compounds read low 0.983 | locus YHR027C, strain rpn1, active compounds read low 0.994 | locus YHR030C, strain SLT2, active compounds read low 1.01 | locus YHR079C, strain IRE1 (second series), active compounds read low 1 | locus YHR094C, strain hxt1, active compounds read low 1 | locus YHR129C, strain ARP1, active compounds read low 1.02 | locus YHR142W, strain chs7, active compounds read low 0.997 | locus YHR200W, strain rpn10, active compounds read low 1 | locus YIL066C, strain RNR3, active compounds read low 1.01 | locus YIL073C, strain SPO22, active compounds read low 1 | locus YIL125W, strain kgd1, active compounds read low 1 | locus YIR030C, strain dcg1, active compounds read low 0.995 | locus YJL092W, strain hpr5, active compounds read low 0.997 | locus YJL095W, strain BCK1 (second series), active compounds read low 1 | locus YJL095W, strain BCK1, active compounds read low 1.01 | locus YJL115W, strain asf1, active compounds read low 1 | locus YJL129C, strain trk1, active compounds read low 0.996 | locus YJL134W, strain LCB3, active compounds read low 1.01 | locus YJL154C, strain vps35, active compounds read low 1 | locus YJL164C, strain tpk1, active compounds read low 1 | locus YJL166W, strain qcr8, active compounds read low 0.991 | locus YJL168C, strain set2, active compounds read low 0.992 | locus YJL187C, strain SWE1 (second series), active compounds read low 1.01 | locus YJL187C, strain SWE1, active compounds read low 1
